From the supplement of paper PMC3334620
The full ranking holds about 33,000 sequences; the median of “E-score (-0.5 to 0.5)” is about -0.017, and the highest 2% start at about 0.3. The list comes from a sample in which the highest values are over-represented; it also holds similar and randomly drawn sequences.

target: T1, Sut1 (UniProt P53032); assay: PBM E-score (8-mer binding enrichment) (E-score (-0.5 to 0.5)); higher = stronger / more preferred TF binding; settings: protein concentration: 200 nM; construct: GST-full length
T1 sequence: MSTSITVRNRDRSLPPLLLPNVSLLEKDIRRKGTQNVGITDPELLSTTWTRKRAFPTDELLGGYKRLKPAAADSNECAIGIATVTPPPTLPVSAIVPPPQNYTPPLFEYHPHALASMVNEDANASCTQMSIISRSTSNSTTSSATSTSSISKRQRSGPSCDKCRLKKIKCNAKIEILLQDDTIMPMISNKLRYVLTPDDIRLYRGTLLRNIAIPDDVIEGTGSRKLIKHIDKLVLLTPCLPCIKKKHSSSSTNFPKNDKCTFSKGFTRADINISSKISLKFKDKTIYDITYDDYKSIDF
Protocol: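 Universal 'all 10-mer' protein binding microarrays (Agilent AMADID 015681) probed with GST-tagged S. cerevisiae TFs (full-length or DBD) made by in vitro transcription/translation (PURExpress), about 100-200 nM. Bound TF was detected with fluorescent anti-GST. Each ungapped 8-mer (which stands for itself and its reverse complement) is scored by the PBM enrichment score (E-score), a modified Wilcoxon-Mann-Whitney statistic from -0.5 to +0.5, computed with the Universal PBM Analysis Suite. Scale: above 0.35 generally sequence-specific binding.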

In order of rising “PBM E-score” value:
1. GACGCGTC  -0.325
2. GGCCCTCA  -0.279
3. CAGCCTGA  -0.275
4. CCTCGGGC  -0.209
5. GCTCGGCC  -0.204
6. CGCCGGGA  -0.203
7. AACCCCTC  -0.198
8. AAGACTTC  -0.196
9. ACTCGTCG  -0.174
10. GGCCAGCA  -0.168
11. CTGAGCGA  -0.162
12. AACTCACT  -0.151
13. CCTTGCAG  -0.143
14. ACCCAGGA  -0.13
15. GCTCCCAC  -0.109
16. CGCTCAGC  -0.105
17. GACATCGC  -0.0981
18. ACACTAAG  -0.0951
19. ATATGAGG  -0.0891
20. CCTGTCAA  -0.085
21. CATATGTC  -0.0849
22. CTGGTTCA  -0.0784
23. ACTCGGTC  -0.072
24. ACTCGGTG  -0.0621
25. AAGTGAGC  -0.0565
26. CCTCGGTA  -0.0533
27. GACCGGGA  -0.0471
28. GCCTTGGA  -0.0418
29. ACTCGGGC  -0.0385
30. CCTCGGCG  -0.0382
31. CCCGGTCC  -0.0342
32. AAGGGGGA  -0.0309
33. CCCCGGGA  -0.0206
34. CATATATC  -0.0165
35. CTAGTTGC  -0.0129
36. TAATCGCA  -0.0128
37. CGCCGGGC  0.00809
38. GAAACGCA  0.026
39. CATATATG  0.0281
40. CATAACAC  0.0299
41. ACTCGGCG  0.0415
42. GGAGCGAA  0.0455
43. AGCGGAAT  0.0494
44. ACTCGGAT  0.0613
45. CAATTCAA  0.0614
46. CGACGAAA  0.0757
47. ATCCGGGA  0.0768
48. AAGGTTGA  0.0981
49. CAGTCAAA  0.0987
50. ATCTATAG  0.11
51. AGTAACTC  0.115
52. ATCCGGGC  0.127
53. GTCGGAAC  0.134
54. ATCGGAAC  0.14
55. GCTTTTTA  0.161
56. GCTCGGAA  0.165
57. CACGGAAA  0.188
58. CTCGGAAA  0.19
59. ATTTTGCG  0.193
60. GATATACA  0.194
61. GTTTAGTA  0.208
62. CCTCGGAA  0.215
63. TCTCGGAA  0.215
64. ATACATTA  0.234
65. GATATATA  0.247
66. TTCGGAAA  0.252
67. ATCGGAAG  0.253
68. TATATAGA  0.278
69. AATATACA  0.29
70. AACGGAAT  0.294
71. CATATATA  0.299
72. ATCGGAAA  0.302
73. TATATACA  0.316
74. ACTCGGAA  0.323
75. AACGGAAA  0.327
76. ATCGGAAT  0.352
77. GTCGGAAA  0.355
78. GCTCGGAC  0.365
79. TATATATA  0.381
80. CTCCGGGC  0.391
81. ACTCGGAG  0.399
82. ACTCGGAC  0.411
83. CCTCGGAC  0.412
84. GTCCGGGA  0.413
85. CTCCGGGA  0.436
86. CCTCGGAG  0.446
